Records with an inconclusive call do not appear. A structure can be active in one record and inactive in another. Calls of active or inactive are those of the source. Rule for the calls, unless noted: active = hit-call score of the fitted dose curve at least 0.9, where 1 is the maximum; inconclusive = response in the unintended direction; inactive = score below 0.9.
Columns and labels:
[1] = biological target: Glucocorticoid receptor (Homo sapiens) (UniProt P04150); experiment: NVS_NR_hGR: NovaScreen (NVS) Nuclear Receptor Binding Assay for human Glucocorticoid Receptor (GR) (AID 2283363);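 for AC50: activity is loss of specific radioligand binding signal relative to DMSO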
How it was run: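 Filter scintillation readout of tritiated/iodinated radioligand displaced by test chemical; cell-free extracted protein; 16 h. DMSO = negative control/baseline. Duplicate single-point 25 uM screen, then concentration-response on actives.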

[2] = biological target: Estrogen receptor beta (Homo sapiens) (UniProt Q92731); experiment: OT_ER_ERbERb_1440: Odyssey Thera (OT) 24-hour HEK293T Protein-Complementation Assay for Estrogen Receptor-beta/-beta Homodimer (AID 2283380);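 note: scored as signal increase over DMSO baseline for both agonists and antagonists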
How it was run: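 HEK293T cells stably expressing ER beta LBD (aa 310-547) homodimer fragment-complementation reporter, dosed 24 h. Cells formaldehyde-fixed, Draq5-stained; gain in nuclear (agonist) or nuclear plus cytoplasmic (antagonist) fluorescence versus DMSO read by laser scanning cytometry.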

[3] = biological target: Estrogen receptor (Homo sapiens) (UniProt P03372); experiment: OT_ERa_GFPERaERE_0480: Odyssey Thera (OT) 8-hour HeLa Transcription Induction Assay for Estrogen Receptor (AID 2283381; active = hit-call score of the fitted dose curve at least 0.9, where 1 is the maximum; inactive = score below 0.9)
How it was run: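 Fluorescence microscopy with high-content image analysis measures ERE-driven GFP induction in HeLa cells at 8 h post-dose. Increases fitted against DMSO baseline.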

[4] = biological target: Estrogen receptor (Homo sapiens) (UniProt P03372); experiment: OT_ERa_GFPERaERE_0120: Odyssey Thera (OT) 2-hour HeLa Transcription Induction Assay for Estrogen Receptor (AID 2283382)
How it was run: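 Fluorescence-microscopy images of the GFP-ERα/ERE reporter, scored by high-content image algorithms, give the readout. HeLa exposure lasted 2 h, and only signal increase over DMSO was fitted.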

[5] = biological target: Retinoic acid receptor RXR-alpha (Homo sapiens) (UniProt P19793); experiment: OT_NURR1_NURR1RXRa_0480: Odyssey Thera (OT) 8-hour HEK293T Protein Complementation Assay for Nurr1/retinoid X receptor (RXR) (AID 2283385)
How it was run: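 Interaction of Nurr1 with RXRα read as reconstituted reporter fluorescence in a HEK293T fragment-complementation system, 8 h post-treatment; increase over DMSO baseline analysed.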

[6] = system: guinea pig Dopamine Transporter (DAT), gene 100714898; experiment: NVS_TR_gDAT: NovaScreen (NVS) Transporter Assay for guinea pig Dopamine Transporter (DAT) (AID 2283369);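 note: active compounds lower bound radioligand signal relative to DMSO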
How it was run: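 Guinea pig striatal membranes; radioligand displacement measured by filter-based scintillation counting 2 h after dosing. Initial duplicate screen at 25 uM, then concentration-response up to 50 uM for hits; loss of signal versus DMSO baseline.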

[7] = biological target: Peroxisome proliferator-activated receptor gamma (Homo sapiens) (UniProt P37231); experiment: NVS_NR_hPPARg: NovaScreen (NVS) Nuclear Receptor Binding Assay for human Peroxisome Proliferator-activated Receptor gamma (PPARg) (AID 2283370)
How it was run: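 Cell-free binding to extracted PPARg protein, read by fluorescence polarization 2 h after dosing; loss of signal relative to DMSO baseline marks displacement. Primary screen in duplicate at 25 uM, actives retested in concentration series.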

[8] = biological target: human Serotonin Transporter (SERT), SLC6A4 (gene 6532) (UniProt P31645); experiment: NVS_TR_hSERT: NovaScreen (NVS) Transporter Assay for human Serotonin Transporter (SERT) (AID 2283372)
How it was run: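 Human platelet membrane preparation; displacement of radioligand from serotonin transporter measured after 1 h by filtration and scintillation counting. Single 25 uM duplicate screen, then concentration series for actives, with DMSO as negative baseline.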

[9] = system: rat Norepinephrine Transporter (NET), gene 83511; experiment: NVS_TR_rNET: NovaScreen (NVS) Transporter Assay for rat Norepinephrine Transporter (NET) (AID 2283373)
How it was run: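 Competitive radioligand displacement at the rat NET using forebrain membrane preparations, 1 h incubation, filter-based scintillation readout. Primary testing in duplicate at a single 25 uM concentration; confirmed actives retested across concentrations.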

[10] = biological target: human Dopamine Transporter (DAT), SLC6A3 (gene 6531) (UniProt Q01959); experiment: NVS_TR_hDAT: NovaScreen (NVS) Transporter Assay for human Dopamine Transporter (DAT) (AID 2283374);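 note: activity means loss of bound radioligand signal relative to DMSO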
How it was run: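 hDAT membranes + tritiated/iodinated radioligand, competitive displacement; 1 h; filter scintillation readout. Single conc 25 uM (duplicate), then conc-response for actives. DMSO = negative control.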

[11] = biological target: rat Serotonin Transporter (SERT), Slc6a4 (gene 25553) (UniProt P31652); experiment: NVS_TR_rSERT: NovaScreen (NVS) Transporter Assay for rat Serotonin Transporter (SERT) (AID 2283375)
How it was run: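 Rat forebrain membranes were incubated with test chemical for 1 hour; radioligand binding to SERT was measured by filter-based scintillation counting. Primary screen ran in duplicate at 25 uM, with actives followed up in concentration series; DMSO served as negative control.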

[12] = biological target: human Norepinephrine Transporter (NET), SLC6A2 (gene 6530) (UniProt P23975); experiment: NVS_TR_hNET: NovaScreen (NVS) Transporter Assay for human Norepinephrine Transporter (NET) (AID 2283377);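 note: cell-free membrane protein extracted from CHO cells expressing human NET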;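 for AC50: displacement of radioligand from human NET seen as loss of scintillation signal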
How it was run: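 CHO cell extracts expressing the transporter; tritiated or iodinated tracer displaced competitively; filtration plus scintillation readout at 1 h. Single-point duplicates at 25 uM, concentration series for follow-up; activity = signal drop relative to DMSO.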

[13] = biological target: Bile acid receptor (Homo sapiens) (UniProt Q96RI1); experiment: OT_FXR_FXRSRC1_1440: Odyssey Thera (OT) 24-hour HEK293T Protein-Complementation Assay for Farnesoid X receptor/SRC-1 Co-activator (AID 2283384)
How it was run: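 Protein-fragment complementation: FXR and SRC-1 fused to reporter fragments that reassemble on interaction, read by fluorescence intensity. Human HEK293T cells measured 24 h post-dose; positive-direction fit versus DMSO.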

[14] = biological target: Agonist Androgen Response Element (ARE), AR (gene 367) (UniProt P10275); experiment: OT_AR_ARELUC_AG_1440: Odyssey Thera (OT) 24-hour CHO-K1 Luciferase Assay for Agonist Androgen Response Element (ARE) (AID 2283379)
How it was run: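 Gain-of-signal reporter endpoint: cells (CHO-K1, hamster) are treated 24 h, luciferin/ATP reagent added, and luminescence compared with DMSO baseline.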

[15] = biological target: Bile acid receptor (Homo sapiens) (UniProt Q96RI1); experiment: OT_FXR_FXRSRC1_0480: Odyssey Thera (OT) 8-hour HEK293T Protein-Complementation Assay for Farnesoid X receptor/SRC-1 Co-activator (AID 2283383)
How it was run: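 Binding of FXR to coactivator SRC-1 was read as fluorescence from a reconstituted split reporter in HEK293T cells, 8 h after chemical addition. Only increases in signal versus DMSO were fit.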

[16] = biological target: Retinoic acid receptor alpha (Homo sapiens) (UniProt P10276); experiment: NVS_NR_hRARa_Agonist: NovaScreen (NVS) Nuclear Receptor Binding Assay for human Retinoic Acid Alpha Receptor Agonism (RAR) (AID 2283361)
How it was run: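 TR-FRET signal, 2 h post-dosing; cell-free extracted protein; DMSO = baseline, positive fitting direction; 25 uM single-point duplicate, then concentration series for actives.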

[17] = biological target: guinea pig Sigma Receptor, Non-selective Binding, SIGMAR1 (gene 100135589) (UniProt Q60492); experiment: NVS_OR_gSIGMA_NonSelective: NovaScreen (NVS) Nuclear Receptor Binding Assay for guinea pig Sigma Receptor, Non-selective Binding (AID 2283367)
How it was run: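 Membranes from guinea pig brain incubated with radioligand and test chemical for 1 h, then filtered and scintillation-counted. Duplicate primary testing at 25 uM, with concentration-series follow-up for actives.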

[18] = biological target: human Thyroid Receptor Alpha (TRa), THRA (gene 7067) (UniProt P10827); experiment: NVS_NR_hTRa_Antagonist: NovaScreen (NVS) Nuclear Receptor Binding Assay for human Thyroid Receptor Alpha Antagonism (TRa) (AID 2283362);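 note: activity is loss of signal relative to DMSO baseline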
How it was run: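 Cell-free binding assay on extracted receptor protein, read 1 h after chemical dosing by AlphaLISA chemiluminescence; loss of signal relative to DMSO baseline marks antagonism. Primary screen ran in duplicate at 25 uM, with concentration series for actives.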

[19] = biological target: rat Androgen Receptor (AR), Ar (gene 24208) (UniProt P15207); experiment: NVS_NR_rAR: NovaScreen (NVS) Nuclear Receptor Binding Assay for rat Androgen Receptor (AR) (AID 2283366)
How it was run: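 Actives from a duplicate single-concentration (25 uM) primary run went on to concentration series. Displacement of radioligand was counted by filtration and scintillation, 18 h post-dose, using prostate extracts from testosterone-pretreated rats, with DMSO as baseline.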

Measured: AC50

Chain of Retinoic acid receptor RXR-alpha (Homo sapiens) (P19793 whole entry, looked up, the tested form may be a part): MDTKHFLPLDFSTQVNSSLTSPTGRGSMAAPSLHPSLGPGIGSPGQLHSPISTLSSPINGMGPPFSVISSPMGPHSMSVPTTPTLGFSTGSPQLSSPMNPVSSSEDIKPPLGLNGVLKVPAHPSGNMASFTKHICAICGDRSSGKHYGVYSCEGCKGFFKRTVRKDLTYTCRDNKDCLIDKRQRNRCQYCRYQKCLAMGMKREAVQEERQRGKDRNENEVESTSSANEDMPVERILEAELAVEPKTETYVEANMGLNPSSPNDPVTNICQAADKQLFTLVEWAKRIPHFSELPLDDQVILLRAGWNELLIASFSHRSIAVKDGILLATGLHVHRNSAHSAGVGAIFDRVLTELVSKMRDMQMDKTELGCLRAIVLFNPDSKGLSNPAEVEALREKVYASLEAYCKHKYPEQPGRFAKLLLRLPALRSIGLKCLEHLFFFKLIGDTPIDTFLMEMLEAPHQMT
Chain of Glucocorticoid receptor (Homo sapiens) (P04150 whole entry, looked up): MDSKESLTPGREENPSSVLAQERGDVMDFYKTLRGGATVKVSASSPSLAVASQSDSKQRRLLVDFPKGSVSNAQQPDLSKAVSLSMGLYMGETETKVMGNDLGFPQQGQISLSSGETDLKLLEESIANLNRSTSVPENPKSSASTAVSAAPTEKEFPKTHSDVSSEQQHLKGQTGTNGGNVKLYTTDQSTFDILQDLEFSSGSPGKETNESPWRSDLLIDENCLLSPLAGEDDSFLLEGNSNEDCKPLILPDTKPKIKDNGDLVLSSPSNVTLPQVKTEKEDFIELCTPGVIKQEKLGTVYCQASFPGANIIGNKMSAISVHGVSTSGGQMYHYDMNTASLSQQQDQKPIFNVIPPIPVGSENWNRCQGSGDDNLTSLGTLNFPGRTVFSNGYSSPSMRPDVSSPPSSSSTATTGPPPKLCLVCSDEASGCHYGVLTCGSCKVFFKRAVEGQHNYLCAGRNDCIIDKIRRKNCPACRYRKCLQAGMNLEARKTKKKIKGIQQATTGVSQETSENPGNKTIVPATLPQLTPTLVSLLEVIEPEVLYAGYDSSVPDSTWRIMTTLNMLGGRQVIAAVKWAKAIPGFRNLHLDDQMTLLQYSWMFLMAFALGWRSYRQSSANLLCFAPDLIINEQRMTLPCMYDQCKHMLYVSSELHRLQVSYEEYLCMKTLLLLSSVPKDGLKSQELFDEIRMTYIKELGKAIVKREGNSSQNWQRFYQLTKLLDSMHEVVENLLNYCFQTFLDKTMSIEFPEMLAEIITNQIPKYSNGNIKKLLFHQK
Chain of Estrogen receptor (Homo sapiens) (P03372 whole entry, looked up): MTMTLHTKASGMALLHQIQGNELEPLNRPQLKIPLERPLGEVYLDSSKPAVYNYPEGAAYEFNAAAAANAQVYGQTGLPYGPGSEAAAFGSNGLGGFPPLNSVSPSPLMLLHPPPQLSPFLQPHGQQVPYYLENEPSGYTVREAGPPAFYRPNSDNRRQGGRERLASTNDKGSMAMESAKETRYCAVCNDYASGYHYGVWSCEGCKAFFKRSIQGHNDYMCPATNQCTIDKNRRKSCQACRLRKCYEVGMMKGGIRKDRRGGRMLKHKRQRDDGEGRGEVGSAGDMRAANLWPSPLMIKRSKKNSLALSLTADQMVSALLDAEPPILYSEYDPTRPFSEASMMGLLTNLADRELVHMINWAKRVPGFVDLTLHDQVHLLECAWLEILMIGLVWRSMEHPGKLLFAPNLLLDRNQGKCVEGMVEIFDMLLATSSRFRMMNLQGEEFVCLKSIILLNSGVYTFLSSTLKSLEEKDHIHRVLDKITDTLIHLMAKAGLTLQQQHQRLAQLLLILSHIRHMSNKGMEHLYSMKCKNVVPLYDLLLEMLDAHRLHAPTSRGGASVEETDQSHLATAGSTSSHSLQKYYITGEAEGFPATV
Chain of human Dopamine Transporter (DAT), SLC6A3 (gene 6531) (Q01959 whole entry, looked up): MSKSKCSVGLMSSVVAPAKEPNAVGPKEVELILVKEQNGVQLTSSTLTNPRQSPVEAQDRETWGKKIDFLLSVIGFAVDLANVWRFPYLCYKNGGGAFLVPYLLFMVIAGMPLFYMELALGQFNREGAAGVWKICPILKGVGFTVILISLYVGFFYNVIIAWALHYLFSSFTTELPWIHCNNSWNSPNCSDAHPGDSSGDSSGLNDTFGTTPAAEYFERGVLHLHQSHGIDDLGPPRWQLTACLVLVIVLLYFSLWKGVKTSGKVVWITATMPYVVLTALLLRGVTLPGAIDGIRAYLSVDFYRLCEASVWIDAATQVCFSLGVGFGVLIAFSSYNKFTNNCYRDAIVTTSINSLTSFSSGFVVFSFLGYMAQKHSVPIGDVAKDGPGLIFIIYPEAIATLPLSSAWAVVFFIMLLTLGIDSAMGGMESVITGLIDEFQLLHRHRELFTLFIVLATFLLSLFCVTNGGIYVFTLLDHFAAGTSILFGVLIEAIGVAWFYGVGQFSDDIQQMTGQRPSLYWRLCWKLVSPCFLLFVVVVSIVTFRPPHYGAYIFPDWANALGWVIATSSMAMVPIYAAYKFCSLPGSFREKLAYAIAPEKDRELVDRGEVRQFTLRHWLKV
Chain of Peroxisome proliferator-activated receptor gamma (Homo sapiens) (P37231 whole entry, looked up): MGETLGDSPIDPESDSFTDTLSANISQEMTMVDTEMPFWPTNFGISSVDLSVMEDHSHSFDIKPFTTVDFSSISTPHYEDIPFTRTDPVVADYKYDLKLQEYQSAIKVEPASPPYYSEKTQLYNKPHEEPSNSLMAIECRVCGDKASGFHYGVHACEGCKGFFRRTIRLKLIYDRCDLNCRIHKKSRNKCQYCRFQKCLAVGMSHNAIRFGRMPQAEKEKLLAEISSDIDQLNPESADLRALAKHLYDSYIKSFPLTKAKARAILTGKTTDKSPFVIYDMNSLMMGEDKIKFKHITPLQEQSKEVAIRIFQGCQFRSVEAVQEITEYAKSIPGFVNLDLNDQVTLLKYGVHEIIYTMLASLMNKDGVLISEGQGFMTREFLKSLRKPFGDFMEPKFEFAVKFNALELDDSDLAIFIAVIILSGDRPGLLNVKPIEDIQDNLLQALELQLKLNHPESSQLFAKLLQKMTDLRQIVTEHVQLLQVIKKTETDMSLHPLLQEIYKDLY
Chain of Bile acid receptor (Homo sapiens) (Q96RI1 whole entry, looked up, the tested form may be a part): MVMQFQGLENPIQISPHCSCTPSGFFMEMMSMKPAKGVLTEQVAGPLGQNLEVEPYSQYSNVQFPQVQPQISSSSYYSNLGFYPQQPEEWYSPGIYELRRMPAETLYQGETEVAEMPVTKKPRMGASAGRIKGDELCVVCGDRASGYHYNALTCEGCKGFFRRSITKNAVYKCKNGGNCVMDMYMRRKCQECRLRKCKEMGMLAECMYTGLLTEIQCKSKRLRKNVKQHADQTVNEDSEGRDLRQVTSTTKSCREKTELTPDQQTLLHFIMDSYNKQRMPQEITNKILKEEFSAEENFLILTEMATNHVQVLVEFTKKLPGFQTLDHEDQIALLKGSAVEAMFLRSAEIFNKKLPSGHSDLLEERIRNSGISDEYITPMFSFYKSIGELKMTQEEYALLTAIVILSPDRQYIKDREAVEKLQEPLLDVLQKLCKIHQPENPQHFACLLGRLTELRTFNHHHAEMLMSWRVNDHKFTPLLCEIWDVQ
Chain of human Norepinephrine Transporter (NET), SLC6A2 (gene 6530) (P23975 whole entry, looked up): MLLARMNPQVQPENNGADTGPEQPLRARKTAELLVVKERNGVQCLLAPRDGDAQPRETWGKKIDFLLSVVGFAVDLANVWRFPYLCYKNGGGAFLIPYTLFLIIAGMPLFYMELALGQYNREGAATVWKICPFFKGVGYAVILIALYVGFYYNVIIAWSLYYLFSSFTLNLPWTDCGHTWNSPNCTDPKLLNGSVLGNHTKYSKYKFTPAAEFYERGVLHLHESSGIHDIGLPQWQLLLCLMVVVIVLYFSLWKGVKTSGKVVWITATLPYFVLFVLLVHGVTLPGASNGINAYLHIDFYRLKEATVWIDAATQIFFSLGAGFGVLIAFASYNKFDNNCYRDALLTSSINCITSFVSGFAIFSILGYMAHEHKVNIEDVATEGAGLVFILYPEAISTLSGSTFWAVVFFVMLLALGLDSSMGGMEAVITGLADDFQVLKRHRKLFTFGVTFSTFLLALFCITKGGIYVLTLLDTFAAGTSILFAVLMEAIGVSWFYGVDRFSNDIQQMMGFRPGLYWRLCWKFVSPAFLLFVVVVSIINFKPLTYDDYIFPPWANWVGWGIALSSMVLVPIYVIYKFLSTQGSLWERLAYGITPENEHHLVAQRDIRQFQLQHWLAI
Chain of rat Serotonin Transporter (SERT), Slc6a4 (gene 25553) (P31652 whole entry, looked up): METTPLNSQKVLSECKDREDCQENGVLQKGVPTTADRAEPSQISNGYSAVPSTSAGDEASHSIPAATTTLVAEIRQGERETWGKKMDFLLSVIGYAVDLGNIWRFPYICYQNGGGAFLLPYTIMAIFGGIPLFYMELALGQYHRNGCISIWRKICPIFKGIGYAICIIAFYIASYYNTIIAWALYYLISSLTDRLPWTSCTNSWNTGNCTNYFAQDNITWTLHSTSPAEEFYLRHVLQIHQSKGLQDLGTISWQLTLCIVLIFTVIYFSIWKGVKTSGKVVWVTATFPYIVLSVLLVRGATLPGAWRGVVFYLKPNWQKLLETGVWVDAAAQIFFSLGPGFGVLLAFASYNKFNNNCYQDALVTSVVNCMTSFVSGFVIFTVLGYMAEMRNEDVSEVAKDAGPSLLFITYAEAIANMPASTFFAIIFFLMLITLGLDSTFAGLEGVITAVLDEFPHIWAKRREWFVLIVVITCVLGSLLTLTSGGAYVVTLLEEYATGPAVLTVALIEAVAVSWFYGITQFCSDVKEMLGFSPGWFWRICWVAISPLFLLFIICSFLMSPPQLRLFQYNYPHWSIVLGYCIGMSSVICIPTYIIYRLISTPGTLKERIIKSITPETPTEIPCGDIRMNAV
Chain of guinea pig Sigma Receptor, Non-selective Binding, SIGMAR1 (gene 100135589) (Q60492 whole entry, looked up): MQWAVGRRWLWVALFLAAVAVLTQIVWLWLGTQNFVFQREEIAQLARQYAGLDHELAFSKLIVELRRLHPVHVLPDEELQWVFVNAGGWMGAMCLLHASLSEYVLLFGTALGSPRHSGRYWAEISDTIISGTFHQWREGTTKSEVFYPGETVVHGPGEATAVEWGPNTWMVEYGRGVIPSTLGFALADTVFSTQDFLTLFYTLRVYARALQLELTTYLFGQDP

O=P(OC(CCl)CCl)(OC(CCl)CCl)OC(CCl)CCl
active: [1] 15.5 µM
inactive: [2] | [3] | [4] | [5]

CCOC(=O)c1ccc(C2CCC(NC[C@H](O)COc3ccc(O)c(NS(C)(=O)=O)c3)CC2)cc1 (some centres not stated)
inactive: [1] | [7]
active: [6] 8.87 µM | [8] 14.9 µM | [9] 7.29 µM | [10] 0.321 µM | [11] 1.71 µM | [12] 1.01 µM | [13] 28.8 µM

Oc1ccc2c(c1)-c1ccccc1C2
inactive: [1] | [7] | [14] | [15] | [13] | [5]
active: [10] 10.9 µM | [12] 9.7 µM | [2] 11 µM

Cn1c(=O)c2c(ncn2C)n(C)c1=O
inactive: [16] | [5]

O=C(O)CC(O)C(=O)O (configuration not stated)
active: [17] 14.8 µM | [6] 5.6 µM | [10] 4.96 µM
inactive: [2] | [5]

O=c1[nH]c2ccc(S(=O)CCN3CCC(Cc4ccc(F)cc4)CC3)cc2o1 (configuration not stated)
inactive: [7] | [2] | [3] | [4] | [5]
active: [17] 0.339 µM | [6] 6.75 µM | [10] 3.16 µM | [11] 0.403 µM | [12] 2.28 µM

On1ccccc1=S
inactive: [5]
active: [18] 9.11 µM

COc1ccc(-n2nc(C(F)F)cc2-c2ccc(S(C)=O)cc2)cc1 (configuration not stated)
inactive: [7] | [3] | [4] | [5]
active: [1] 16.7 µM

CC(C)CCCCCCCOC(=O)CCCCC(=O)OCCCCCCCC(C)C
inactive: [16] | [17] | [12] | [15] | [13]
active: [10] 25 µM

CCCCCCc1ccc(O)cc1O
inactive: [11] | [14] | [5]
active: [1] 33.7 µM | [7] 25 µM | [10] 10 µM | [12] 12.8 µM

CCOc1cccc(-n2cc(C(=O)N3CCN(c4cc(C(=O)O)c5ccccc5c4)CC3)nc2-c2ccc(C)cc2)c1
active: [16] 16.2 µM | [1] 14.6 µM | [19] 13.5 µM | [6] 23.8 µM | [8] 34.2 µM | [10] 8.21 µM | [11] 14.7 µM | [12] 13.7 µM | [15] 11.3 µM | [13] 11.3 µM
inactive: [7] | [14]

O=C(O)c1cccc(N(Cc2cccnc2)c2ccc(OC(F)F)c(OC(F)F)c2)c1
inactive: [19] | [14] | [2]
active: [7] 25 µM | [5] 29.4 µM

CCc1cc(SCc2sc(-c3ccc(C(F)(F)F)cc3)nc2CN2CCN(c3ccc(OC)cc3)CC2)ccc1OCC(=O)O
active: [1] 1.57 µM | [6] 15.2 µM | [7] 7.42 µM | [10] 13.9 µM | [12] 4.89 µM | [13] 12 µM
inactive: [15]

Cn1c(=O)cc(Oc2ccc(F)cc2F)c2cnc(NCC(C)(C)O)nc21
active: [1] 2.48 µM | [7] 32.4 µM | [12] 4.35 µM
inactive: [17] | [3] | [4] | [15] | [13]

O=C(OC[C@H]1O[C@@H](OC(=O)c2cc(O)c(O)c(OC(=O)c3cc(O)c(O)c(O)c3)c2)[C@H](OC(=O)c2cc(O)c(O)c(OC(=O)c3cc(O)c(O)c(O)c3)c2)[C@@H](OC(=O)c2cc(O)c(O)c(OC(=O)c3cc(O)c(O)c(O)c3)c2)[C@@H]1OC(=O)c1cc(O)c(O)c(OC(=O)c2cc(O)c(O)c(O)c2)c1)c1cc(O)c(O)c(OC(=O)c2cc(O)c(O)c(O)c2)c1
inactive: [6] | [5]
active: [1] 0.533 µM | [10] 2.65 µM | [5] 20.5 µM
